Bioassay records (PubChem BioAssay)
Only some compounds are listed: those with a hit (about 0.76% of all), similar ones and a draw of the others.
Rv3671c protease – inhibitors of M. tuberculosis serine protease Rv3671c; 0.048% of 320,000 active; AID 2606; inhibition, % at 5.96 µM; in the data active = inhibition above about 38%;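 note: extracellular domain of Rv3671c used as enzyme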
FadD28 binding – inhibitors of Mycobacterium tuberculosis FadD28 bisubstrate binding; inhibition, % at 12.5 µM; 0.22% of 360,000 active; AID 588549; FadD28 bisubstrate probe binding, fluorescence polarization; in the data active = inhibition above about 8.5%, passing the limit was not always enough
Mtb bLac sens – beta-lactam sensitization of Mtb H37Rv; AID 434955; inhibition, % at 25 µM; M. tuberculosis H37Rv growth with meropenem, percent inhibition; 0.27% of 330,000 active; call rule not given here;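 note: growth measured after seven days incubation then overnight dye step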
PrP UTR inh – suppresses PrP 5' UTR mRNA reporter expression | AID 488862 | 0.35% of 340,000 active | inhibition, % (test concentration not listed) | cell-based PrP 5' UTR mRNA reporter, plate reader; in the data active = inhibition above about 52%
BH1578 lux ind – inducers of Vibrio cholerae quorum light production without autoinducers. V. cholerae BH1578 lux reporter, luminescence, 6 h. activation, % at 18.7 µM. 0.16% of 350,000 active. AID 588436; in the data active = activation mostly above about 9.7%, no sharp cut-off
Mtb UGM inh – Mtb UDP-galactopyranose mutase inhibition. 0.06% of 320,000 active. inhibition, % at 10 µM. purified UGM, fluorescence polarization probe displacement. AID 504406. P9WIQ1; in the data active = inhibition above about 10%, passing the limit was not always enough
Target sequence (P9WIQ1 whole entry, looked up): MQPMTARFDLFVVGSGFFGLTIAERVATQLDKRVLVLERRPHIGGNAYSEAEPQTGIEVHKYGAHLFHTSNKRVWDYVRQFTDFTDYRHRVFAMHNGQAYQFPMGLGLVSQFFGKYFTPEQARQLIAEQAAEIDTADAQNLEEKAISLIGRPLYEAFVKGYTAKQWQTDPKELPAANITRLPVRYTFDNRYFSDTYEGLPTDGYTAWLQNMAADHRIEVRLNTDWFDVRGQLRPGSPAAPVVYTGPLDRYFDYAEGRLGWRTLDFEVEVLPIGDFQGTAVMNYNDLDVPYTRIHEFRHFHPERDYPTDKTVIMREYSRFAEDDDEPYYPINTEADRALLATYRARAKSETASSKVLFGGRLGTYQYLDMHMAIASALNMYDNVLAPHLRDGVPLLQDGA
Numbers stand for hits; - = inactive; . = no result given.

SMILES	Rv3671c protease	FadD28 binding	Mtb bLac sens	PrP UTR inh	BH1578 lux ind	Mtb UGM inh
C/C(=N\Nc1ccc(Cl)c(C(=O)O)c1)c1ccccn1	-	-	-	-	-	-
O=C(O)c1cc(-c2ccc(/C=C3\NC(=O)N(c4ccc(Cl)cc4)C3=O)o2)ccc1Cl	-	10.3	-	-	-	-
Cn1nc([N+](=O)[O-])c(C(C#N)c2nc3ccccc3n2C)c(Cl)c1=O (stereo not drawn)	-	12.0	-	-	-	-
O=C(NCCO)c1ccc2nc(-c3ccco3)c(-c3ccco3)nc2c1	-	12.9	-	-	-	-
O=C(Cc1ccccc1)NNC(=O)Nc1ccccc1	-	-	-	-	-	-
O=C(COC(=O)COc1cccc(Br)c1)NCc1ccc2c(c1)OCO2	-	-	-	-	-	11.2
Cc1cc(Cl)ccc1C(O)c1ncc(-c2ccc(F)cc2)[nH]1 (stereo not drawn)	.	-	.	.	-	.
O=C(Nc1ccc(F)c(Cl)c1)C1Cc2c(-c3ccco3)ccnc2O1 (stereo not drawn)	.	-	.	.	-	.
COc1ccc(-c2nc(C#N)c(NCc3ccc(F)cc3)o2)cc1OC	-	11.2	-	-	-	-
O=C(O)c1c(C(=O)O)c(-c2ccc(Br)cc2)n2c1CSC2	-	13	-	-	-	-
O=C(NC(=S)/C(=C1\CCCCCN1)[N+](=O)[O-])c1ccccc1	-	-	-	58.8	-	-
Cc1ccc(NS(=O)(=O)c2cc([N+](=O)[O-])ccc2NNC(=S)Nc2cccc(Cl)c2)c(C)c1	-	8.6	-	-	-	-
O=C(CCNC(=O)c1ccc(Br)cc1)NCCCSc1ccccc1	-	-	-	-	-	-
Cc1cc(NC(=S)N(Cc2ccc(Cl)cc2)Cc2ccc(C(=O)O)cc2)ccc1Cl	-	-	-	-	-	-
Cc1ccc(CNC(=O)C2CCN(c3nn4c(=O)cc(C)nc4s3)CC2)cc1	-	-	-	-	-	-
COc1ccc(-n2c(O)c(/C=C3\C=Nc4ccc(Br)cc43)c(=O)[nH]c2=O)cc1	-	-	-	-	-	40.6
CCc1cccc2c(C(=O)COC(=O)c3ccc([N+](=O)[O-])s3)c[nH]c12	-	33	-	-	-	-
O=C(O)/C=C/c1ccc(S(=O)(=O)Nc2ccccc2C(=O)Nc2ccc(F)cc2)cc1	-	-	-	-	-	-
O=C(COC(=O)c1ccco1)NCc1ccc(F)cc1	-	-	-	-	-	-
O=C(NNC(=O)c1ccccc1F)C1=NN(c2ccccc2)C(=O)CC1	-	-	-	-	-	-
O=C(O)c1ccc2c(c1)C1C(Cl)C(Sc3ccccc3[N+](=O)[O-])CC1C(c1cccc([N+](=O)[O-])c1)N2 (stereo not drawn)	.	43	.	-	-	.
N#C/C(=C(/O)CSc1ccccc1C(=O)O)c1nc2ccccc2s1	-	-	-	-	-	14.5
C[C@H]1CN([C@@H](C)CO)C(=O)CCCn2nncc2CO[C@@H]1CN(C)Cc1ccccc1	.	-	.	.	-	.
Cn1c(CC(=O)NNC(=O)c2cccnc2)nc2ccccc21	-	-	-	-	20.0	-
CCC(C)Oc1cc(-c2ccnc(Nc3cccc(Cl)c3)n2)ccn1 (stereo not drawn)	-	-	-	-	-	-
SMILES	Rv3671c protease	FadD28 binding	Mtb bLac sens	PrP UTR inh	BH1578 lux ind	Mtb UGM inh
CN1CCCN=C1COC(=O)C(O)(c1ccccc1)C1CCCCC1 (stereo not drawn)	-	-	-	-	29.2	-
C=CCOc1ccc(C(c2c(C(=O)O)[nH]c3ccccc23)c2c(C(=O)O)[nH]c3ccccc23)cc1	-	40.2	-	-	-	-
CCOc1ccc(S(=O)(=O)N2CCCCC2)cc1NC(=O)CN1C(=O)NC(C)(C2CC2)C1=O (stereo not drawn)	-	-	-	-	-	-
C[C@H]1c2cccc(O)c2C(O)=C2C(=O)C3(O)C(O)=C(C(N)=O)C(=O)[C@@H](N(C)C)[C@@H]3[C@@H](O)[C@@H]21 (stereo partly drawn)	-	-	-	-	-	-
Cc1c(Br)c(=O)oc2c(Br)c(O)ccc12	-	-	-	-	-	-
CCc1ccc2c(c1)C(c1ccc([N+](=O)[O-])cc1)=NNC(c1ccc(Br)cc1)=N2	-	-	-	-	-	51.7
O=C(Nc1c(-c2cccs2)nc2ccccn12)c1ccc2ccccc2c1	-	.	-	.	.	-
OC[C@@H]1CN(CCNc2ccccc2)C[C@H](n2cnc3c(NCc4ccncc4)ncnc32)O1	.	-	.	.	-	.
CCSCCC(NC1=CC(=O)CC(C)(C)C1)C(=O)O (stereo not drawn)	-	-	-	-	16.7	-
CCc1ccc(NC(=S)N(Cc2ccc(Cl)cc2)Cc2ccc(C(=O)O)cc2)cc1	-	16.9	-	-	-	-
COc1cc(C(c2c(C(=O)O)[nH]c3ccccc23)c2c(C(=O)O)[nH]c3ccccc23)ccc1OCc1ccccc1	-	32.2	-	-	-	-
